# Assay results published in PubChem BioAssay.
# This is one part of the list. The source made the active and inactive calls. Unless noted, no stated cut-off is given here; in the data, active means activity above about 50%; inactive means the rest.
# Assays:
# PEG-3 [1] = molecular target: PEG-3 (UniProt Q6IN02); test: inhibition of PEG-3 promoter-driven reporter – cell-based, HeLa, luciferase, CREF/GAPDH counter-screen panel, dose response (AID 624167); details: HeLa PEG-Prom luciferase reporter, overnight, CREF/GAPDH counter-screens; run 1, dose range 1, at 100 µM (top of the series)
# Sequence of PEG-3 (Q6IN02 whole entry, looked up): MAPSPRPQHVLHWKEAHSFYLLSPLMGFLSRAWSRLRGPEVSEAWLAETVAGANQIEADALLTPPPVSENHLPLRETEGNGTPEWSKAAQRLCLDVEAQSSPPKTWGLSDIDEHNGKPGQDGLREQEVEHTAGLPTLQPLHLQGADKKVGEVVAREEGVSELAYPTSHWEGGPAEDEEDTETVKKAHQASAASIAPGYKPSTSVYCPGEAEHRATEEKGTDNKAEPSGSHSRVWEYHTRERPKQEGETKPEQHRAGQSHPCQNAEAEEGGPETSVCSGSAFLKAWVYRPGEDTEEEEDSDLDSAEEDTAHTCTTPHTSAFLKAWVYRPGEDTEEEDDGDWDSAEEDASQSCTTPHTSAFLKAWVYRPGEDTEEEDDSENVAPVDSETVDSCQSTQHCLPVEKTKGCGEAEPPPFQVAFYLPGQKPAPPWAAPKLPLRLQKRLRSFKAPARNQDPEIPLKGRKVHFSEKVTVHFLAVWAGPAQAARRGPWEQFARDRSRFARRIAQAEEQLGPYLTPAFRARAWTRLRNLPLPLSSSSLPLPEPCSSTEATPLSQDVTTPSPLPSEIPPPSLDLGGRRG
# PEG-3 [2] = molecular target: PEG-3 (UniProt Q6IN02); test: as above; details: HeLa PEG-Prom luciferase reporter, overnight, CREF/GAPDH counter-screens; run 2, dose range 1, at 100 µM (top of the series)
# Rat fibroblasts (CREF) [3] = test: as above; details: CREF/GAPDH counter-screens; run 1, dose range 1, at 100 µM (top of the series)
# Rat fibroblasts (CREF) [4] = test: as above; details: CREF/GAPDH counter-screens; run 2, dose range 1, at 100 µM (top of the series)
# [5] = molecular target: Tumor necrosis factor receptor superfamily member 10B (Homo sapiens) (UniProt O14763); test: viability loss of caspase-8 NB7 cells with TRAIL – with/without TRAIL, luminescence panel, confirmation (AID 651596); details: NB7 neuroblastoma + caspase-8, TRAIL sensitization, NB7 Caspase-8, with TRAIL, mean of runs, at 10 µM, stronger effect = higher value
# Sequence of Tumor necrosis factor receptor superfamily member 10B (Homo sapiens) (O14763 whole entry, looked up): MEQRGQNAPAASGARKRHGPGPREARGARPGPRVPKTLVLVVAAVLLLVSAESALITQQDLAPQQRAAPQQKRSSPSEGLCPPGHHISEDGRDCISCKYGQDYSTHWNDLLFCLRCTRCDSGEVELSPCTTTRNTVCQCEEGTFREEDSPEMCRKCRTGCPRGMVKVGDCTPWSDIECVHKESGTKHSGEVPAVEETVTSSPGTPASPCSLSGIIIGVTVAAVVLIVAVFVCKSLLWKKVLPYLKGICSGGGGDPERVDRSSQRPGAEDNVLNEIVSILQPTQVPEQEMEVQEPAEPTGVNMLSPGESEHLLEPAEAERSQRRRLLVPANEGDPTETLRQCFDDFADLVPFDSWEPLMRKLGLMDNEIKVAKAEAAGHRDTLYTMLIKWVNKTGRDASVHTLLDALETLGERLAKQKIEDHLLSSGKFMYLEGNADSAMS
# [6] = as above; details: NB7 neuroblastoma + caspase-8, without TRAIL, NB7 Caspase-8, without TRAIL, mean of runs, at 10 µM
# [7] = NFkB reporter suppression in cystic fibrosis bronchial cells – cell-based, uHTS hits, panel, cytotoxicity readout, dose response (AID 624344); details: CF bronchial epithelial cells, PAF-induced NFkB reporter inhibition, with PAF, run 1; at 79 µM (top of the series)
# [8] = as above; details: CF bronchial epithelial cells, PAF-induced NFkB reporter inhibition, with PAF, run 2; at 79 µM (top of the series)
# [9] = HIF-2a driven luciferase blockers, single dose – luminescence, 786-0 RCC cells, confirmation (AID 651580;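 active means mean inhibition across four replicates of at least 40 percent at the single tested concentration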); details: HIF-2a luciferase reporter luminescence, overnight, at 18.8 µM, stronger effect = higher value
# [10] = HIF-1a luciferase reporter signal reduction – MiaPaCa-2 cells, single concentration, counter-screen for HIF-2a inhibitor project, confirmation (AID 651589;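 active means mean inhibition of the reporter signal across four replicates at the single tested dose of 50% or more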); details: MiaPaCa-2 HIF-1a luciferase reporter, desferoxamine, overnight; at 18.8 µM; stronger effect = higher value
smiles,measurement,setting,value
O=C1NC(=O)N(Cc2ccccc2)C(=O)/C1=C\C=C\c1ccco1,inhibition,PEG-3 [1],94.5%
same,inhibition,PEG-3 [2],98.5%
CCC(c1nnnn1-c1ccc2c(c1)OCCO2)N1CCC(n2c(=O)[nH]c3ccccc32)CC1 (stereo unspecified),inhibition,PEG-3 [1],101%
same,inhibition,PEG-3 [2],102%
same,inhibition,Rat fibroblasts (CREF) [3],76.5%
same,inhibition,Rat fibroblasts (CREF) [4],63.2%
CCOC(=O)c1c(-n2c(C)cc(C=C3C(=O)NC(=S)NC3=O)c2C)sc2c1CCCC2,inhibition,PEG-3 [1],96.7%
same,inhibition,PEG-3 [2],101%
same,inhibition,Rat fibroblasts (CREF) [3],95.9%
same,inhibition,Rat fibroblasts (CREF) [4],97.3%
CCN(CC)C(=O)c1ccc(NC(=O)Nc2ccccc2F)cc1,inhibition,PEG-3 [1],82.1%
same,inhibition,PEG-3 [2],93.2%
same,activity,[5],69.6%
same,activity,[6],63.9%
COc1cc(C2c3cc4c(cc3CC3COC(=O)C32)OCO4)cc(OC)c1O (stereo unspecified),inhibition,[7],-31.2%
same,inhibition,[8],-1.25%
CNC(=O)O/N=C(\N)Cc1csc2ccc(Cl)cc12,activity,[5],87.3%
same,activity,[6],91.2%
COc1ccc(-n2nnnc2C(c2cccc(OC)c2OC)N2CCC(n3c(=O)[nH]c4ccccc43)CC2)cc1 (stereo unspecified),inhibition,[7],99.3%
same,inhibition,[8],97.4%
CNC(=O)Oc1ccc(-c2cn3cc(C)ccc3n2)cc1,activity,[5],95.7%
same,activity,[6],95.5%
NC(=O)c1c(Br)n(C2OC(CO)C(O)C2O)c2ncnc(N)c12 (stereo unspecified),inhibition,[7],106%
same,inhibition,[8],116%
C=CC[C@@H](CC/C=C/C=C/CC/C=C\[C@@H]1CSC([C@@H]2C[C@@H]2C)=N1)OC,inhibition,[7],91.9%
same,inhibition,[8],64.9%
C=C1C(=O)OC2CC3(C)OC3CCC(C)=CC(OC(C)=O)C12 (stereo unspecified),inhibition,[7],93.9%
same,inhibition,[8],99.9%
COc1ccc(-n2nnnc2C(CCc2ccccc2)N2CCC(n3c(=O)[nH]c4ccccc43)CC2)cc1 (stereo unspecified),inhibition,[7],103%
same,inhibition,[8],101%
same,activity,[5],91.1%
same,activity,[6],88.8%
COc1cc(C2c3cc4c(c(O)c3CC3COC(=O)C32)OCO4)cc(OC)c1OC (stereo unspecified),inhibition,[7],110%
same,inhibition,[8],85%
COc1cc2c(c(OC)c1OC)-c1ccc(O)cc1C(NC(C)=O)CC2 (stereo unspecified),inhibition,[7],-101%
same,inhibition,[8],0.843%
NC(=Nc1ccccc1)NN=Cc1c[nH]c2ccccc12,inhibition,[7],94.3%
same,inhibition,[8],116%
O=c1[nH]c2ccccc2n1C1CCN(C(c2cccc3ccccc23)c2nnnn2Cc2ccccc2)CC1 (stereo unspecified),inhibition,[7],103%
same,inhibition,[8],101%
C=CCn1c(O)c(C(C)=NCc2cc(OC)cc(OC)c2)c(=O)[nH]c1=O,activity,[5],79.5%
same,activity,[6],84.8%
COc1ccc2c(c1)[nH]c1c(C)nccc12,inhibition,[7],113%
same,inhibition,[8],97.6%
COc1ccc(C(c2nnnn2-c2ccc(OC)cc2)N2CCC(n3c(=O)[nH]c4ccccc43)CC2)cc1 (stereo unspecified),inhibition,[7],98.8%
same,inhibition,[8],103%
CCC(C)(O)C(=O)OC1C(=O)OC2CC3C(C)=CC(=O)C(O)C3(C)C3C4(O)OCC23C1C(C)C4O (stereo unspecified),inhibition,[9],55.2% (active)
same,inhibition,[10],101% (active)
COc1ccc(-n2nnnc2C(c2cccs2)N2CCC(n3c(=O)[nH]c4ccccc43)CC2)cc1 (stereo unspecified),inhibition,[7],102%
same,inhibition,[8],102%
CCOC(=O)[C@]12Cc3cc(Cl)ccc3[C@H]1N(C1CCCCC1)C(=O)c1ccccc12,activity,[5],98.5%
same,activity,[6],99.3%
CC(=O)c1c(C)n(C2CCCCC2)c2ccc(O)cc12,inhibition,[7],95.6%
same,inhibition,[8],102%
Cc1c(C(=O)c2cccc3ccccc23)c2cccc3c2n1[C@H](CN1CCOCC1)CO3,inhibition,[7],104%
same,inhibition,[8],112%
COc1ccc(Oc2cc(NC(=O)c3nn(C)cc3[N+](=O)[O-])cc([N+](=O)[O-])c2)cc1,inhibition,[7],113%
same,inhibition,[8],101%
same,activity,[5],94.2%
same,activity,[6],97.4%
C[C@H]1C[C@@H](C)C(=O)[C@@H]([C@H](O)CC2CC(=O)NC(=O)C2)C1,inhibition,[7],107%
same,inhibition,[8],113%
CCOC(=O)[C@]12Cc3ccccc3[C@H]1N(C1CCCCC1)C(=O)c1cc(OC)ccc12,inhibition,[9],93.2% (active)
same,inhibition,[10],106% (active)
same,activity,[5],85.5%
same,activity,[6],88%
O=c1[nH]c2ccccc2n1C1CCN(C(c2cc3ccccc3o2)c2nnnn2-c2ccc3c(c2)OCCO3)CC1 (stereo unspecified),inhibition,[7],103%
same,inhibition,[8],104%
same,activity,[5],81.4%
same,activity,[6],83.5%
CN(C)C(=O)O/N=C(\N)COc1ccc(C(C)(C)C)cc1,activity,[5],96.8%
same,activity,[6],98.2%
C=CCn1c(O)c(C(CC)=NCc2cc(OC)cc(OC)c2)c(=O)[nH]c1=O,activity,[5],46.4%
same,activity,[6],37.5%
CCOC(=O)[C@]12Cc3cc(Cl)ccc3[C@H]1N(CC(=O)OC)C(=O)c1ccccc12,activity,[5],40.5%
same,activity,[6],64%
COC1C(O)C(C)OC(OC2CCC3(C=O)C(CCC4C3CCC3(C)C(C5=CC(=O)OC5)CCC43O)C2)C1O (stereo unspecified),inhibition,[9],40% (inactive)
same,inhibition,[10],105% (active)
same,activity,[5],85.2%
same,activity,[6],91.8%
COc1ccc2nc(-c3ccc(CN4CCC(n5c(=O)[nH]c6ccccc65)CC4)cc3)c(-c3ccccc3)nc2c1,activity,[5],39.8%
same,activity,[6],24.9%
COc1cc2c(c(OC)c1O)-c1ccc(OC)c(=O)cc1C(NC(=O)C(F)(F)F)CC2 (stereo unspecified),inhibition,[7],-39.2%
same,inhibition,[8],24.5%
CCCCn1nnnc1C(CCc1ccccc1)N1CCC(n2c(=O)[nH]c3ccccc32)CC1 (stereo unspecified),inhibition,[7],89.5%
same,inhibition,[8],93%
